Assay results taken from paper PMC5540273 (PLoS ONE, 2017).

tested on: T1, RSK4(Kin.Dom.1-N-terminal); conditions: concentration: 1 μM, replicates: in singlicate; n = 1
T1 construct: gene RPS6KA6
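Also: KINOMEscan kinase panel screen.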

Row | Structure (SMILES) | %Inh [%]
1 | Cc1cccc(Nc2nc(N[C@H]3CCNC3)ncc2C(N)=O)c1.Cl [GSK2197149] | 30
2 | O=C(Nc1ccccc1F)NC1CCN(c2ccnc(Nc3ccc(F)cc3)n2)CC1 [GSK1379800] | 0
3 | CN(C)S(=O)(=O)c1cc(-c2ccc3nccc(-c4cccc(S(N)(=O)=O)c4)c3c2)cnc1N [GSK1669921] | 2
4 | COc1ccc(CNC(=O)NC2CCN(c3ccnc(Nc4ccc(F)cc4)n3)CC2)cc1 [GSK1379788] | 0
5 | Cl.Cl.NCC(C(=O)Nc1cc(Br)c(-c2ccnc3[nH]ccc23)s1)c1ccccc1 (stereo not drawn) [GSK1269851] | 0
6 | COC(=O)Nc1nc2ccc(Oc3ccc(NC(=O)Nc4cc(C(F)(F)F)ccc4F)cc3)cc2n1C.Cl [GW692089] | 0
7 | Nc1ncc(-c2cccnc2)c2scc(-c3ccc4c(c3)CCN4C(=O)Cc3ccccc3)c12 [GSK683281] | 0
8 | Cc1ccc(C(=O)Nc2ccc(Nc3ccnc4cc(-c5nccs5)ccc34)cc2O)cc1.Cl [GW494702] | 0
9 | Cn1cc(-c2[nH]c3cc(NC(=O)[C@H](N)C4CCCCC4)cc4c3c2C=NNC4=O)cn1 | 86
10 | CCc1ccc(-c2ccc3c(c2)-c2c(cnn2C)S(=O)(=O)N3C)cc1 | 0
11 | Nc1ncc(-c2ccc3nccc(-c4ccncc4)c3c2)cc1S(=O)(=O)N1CCOCC1 [GSK1627798] | 14
12 | O=C(Nc1n[nH]c2nc(-c3ccc(O)cc3)ccc12)C1CC1 [SB-710363] | 70
